Assay results as given in PubChem BioAssay (NCATS).
Several values for one entry are separate records, joined by “and”; a condition that tells them apart may be missing. Identical values can stand only once. Values without a mark were called inactive.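 The calls were made as follows: active = compounds whose dose series gives a full or clear partial fitted curve of increased nuclear translocation; inconclusive = weak partial curve or effect only at the top dose; inactive = no dose-dependent translocation response.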
Potency is read from the fitted curve at half-maximal effect.

The compounds below were run against Glucocorticoid receptor (Homo sapiens) (UniProt P04150) (assay: GR-GFP Redistribution (AID 450)). Details: U2OS GR-GFP nuclear translocation, laser cytometry, 2 h.
Sequence of Glucocorticoid receptor (Homo sapiens) (P04150 whole entry, looked up): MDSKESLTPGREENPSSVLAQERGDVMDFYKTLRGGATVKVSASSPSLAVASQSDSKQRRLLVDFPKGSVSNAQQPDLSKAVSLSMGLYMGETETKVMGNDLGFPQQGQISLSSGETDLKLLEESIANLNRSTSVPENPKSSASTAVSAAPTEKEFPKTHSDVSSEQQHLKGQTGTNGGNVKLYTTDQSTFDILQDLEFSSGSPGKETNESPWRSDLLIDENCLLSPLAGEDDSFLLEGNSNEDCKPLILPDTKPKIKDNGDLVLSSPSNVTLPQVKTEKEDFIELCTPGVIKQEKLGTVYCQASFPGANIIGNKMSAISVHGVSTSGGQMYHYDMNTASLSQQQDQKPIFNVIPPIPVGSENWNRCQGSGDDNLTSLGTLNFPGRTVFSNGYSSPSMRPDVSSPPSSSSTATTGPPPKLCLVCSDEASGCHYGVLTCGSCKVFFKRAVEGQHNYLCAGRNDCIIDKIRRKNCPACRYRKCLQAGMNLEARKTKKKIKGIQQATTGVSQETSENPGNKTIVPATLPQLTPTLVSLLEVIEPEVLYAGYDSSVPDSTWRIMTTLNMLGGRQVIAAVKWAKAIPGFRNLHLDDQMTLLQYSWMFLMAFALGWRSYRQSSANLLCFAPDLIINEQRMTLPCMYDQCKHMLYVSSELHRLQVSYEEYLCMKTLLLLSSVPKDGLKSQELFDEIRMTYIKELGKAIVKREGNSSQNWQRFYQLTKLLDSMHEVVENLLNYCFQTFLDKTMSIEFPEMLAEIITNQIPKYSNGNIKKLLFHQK
With `C=C1c2cccc(O)c2C(O)=C2C(=O)[C@@]3(O)C(O)=C(C(N)=O)C(=O)[C@@H](N(C)C)[C@@H]3[C@@H](O)[C@H]12` the Potency was greater than 20.6 µM. In the case of `COc1ccc(CCN(C)CCCOc2ccc(S(=O)(=O)c3[nH]c4ccccc4c3C(C)C)cc2)cc1OC`, the Potency is reported as greater than 46 µM. `NS(=O)(=O)c1cc(Cl)c(Cl)c(S(N)(=O)=O)c1` showed a Potency greater than 20.6 µM. For `CCCCC[C@H](O)C=C[C@H]1[C@H](O)CC(=O)[C@H]1CCCCCCC(=O)O`, the Potency was greater than 46 µM. `Cc1cc(NC(=O)Nc2ccc(N(C)C)cc2)c2cc(F)cc(F)c2n1` gave a Potency greater than 46 µM. For `CN(C)c1ccccc1CN1CCCN(Cc2ccccc2N(C)C)C1c1ccncc1`, the Potency was greater than 46 µM. In the case of `CC1C(=O)OC2C(O)C34C5CC(C(C)(C)C)C36C(OC(=O)C6O)OC4(C(=O)O5)C12O` (centres undefined), the Potency is reported as greater than 46 µM. In the case of `O=c1cc(-c2ccc(O)c(O)c2)oc2cc(O)cc(O)c12`, the Potency is reported as > 20.6 µM and > 46 µM. `Cc1ccc(NC(=O)c2cccc(N(C)C)c2)cc1NC(=O)c1ccc(O)cc1` showed a Potency greater than 46 µM. Work on `COc1nccc(-c2c(-c3ccc(F)cc3)ncn2C2CCC(O)CC2)n1` (centres undefined) yielded a Potency greater than 46 µM. Compound `NC(=O)c1nnn(Cc2cc(Cl)c(C(=O)c3ccc(Cl)cc3)c(Cl)c2)c1N` has a Potency greater than 46 µM. Work on `CN(C)CCN(Cc1ccc(Cl)cc1)c1ccccn1` yielded a Potency greater than 20.6 µM. `O=S(=O)(O)c1ccc2cc(N=Nc3cc(S(=O)(=O)O)c4cccnc4c3O)ccc2c1` showed a Potency greater than 46 µM. `CN1CCN2c3ncccc3Cc3ccccc3C2C1` (centres undefined) was tested, and the Potency was greater than 46 µM. Compound `CCCCC(C=O)NC(=O)C(CC(C)C)NC(=O)OCc1ccccc1` (centres undefined) has a Potency greater than 46 µM. For `Cc1cc2nc3c(=O)[nH]c(=O)nc-3n(CC(O)C(O)C(O)CO)c2cc1C` (centres undefined), the Potency was greater than 20.6 µM. `CC(NCCc1ccc(O)cc1)C(O)c1ccc(O)cc1` (centres undefined) was tested, and the Potency was greater than 20.6 µM. `CN[C@H]1[C@@H](O[C@@H]2[C@H](O[C@@H]3[C@@H](O)[C@@H](O)[C@@H](N=C(N)N)[C@@H](O)[C@@H]3N=C(N)N)O[C@H](C)[C@@]2(O)C=O)O[C@@H](CO)[C@@H](O)[C@H]1O` gave a Potency greater than 20.6 µM. In the case of `CCC(=C(CC)c1ccc(O)cc1)c1ccc(O)cc1`, the Potency is reported as greater than 20.6 µM.
